Laboratory results: PubChem BioAssay (NCATS)
Where “and” joins values, the source holds several entries; their conditions need not be identical. Equal entries are not always repeated. Inconclusive results are not listed. Calls of active or inactive are those of the source. Calls follow the shape of the dose curve; as a rule, active = well fitted curve in the direction sought with a large enough effect; inconclusive = small, poorly fitted or top-dose-only effect, or another doubt; inactive = no such curve, though single readings can be large; an effect the other way counts as inactive or inconclusive.

How the values were obtained:
TAB109 = assay: qHTS profiling for inhibitors of Plasmodium falciparum proliferation (AID 504749); also: nearly all actives have a fitted effect of over 60% in size; also: potency is read from the fitted curve at half-maximal effect; conditions: P. falciparum in erythrocytes, SYBR Green DNA, 72 h; series mostly up to 28.7 µM
Summary of the method: (§1)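 Three-day growth assay of blood-stage parasites in erythrocytes (0.3% parasitemia, 2.5% hematocrit) at 37 C, 5% CO2, quantified by SYBR Green DNA staining after overnight detergent lysis.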

TAB113 = assay: as above; conditions: P. falciparum in erythrocytes, SYBR Green DNA, 72 h; series mostly up to 28.7 µM
Summary of the method: as §1

TAB165 = assay: as above; conditions: P. falciparum in erythrocytes, SYBR Green DNA, 72 h; series mostly up to 28.7 µM
Summary of the method: as §1

W2 = assay: as above; conditions: P. falciparum in erythrocytes, SYBR Green DNA, 72 h; series mostly up to 28.7 µM
Summary of the method: as §1

CRL-7250 = normal cell line; assay: Cytotoxic Profiling of Annotated Libraries Using Quantitative High-Throughput Screening (AID 1296008); conditions: Five cell lines viability, CellTiter-Glo ATP luminescence, 48-72 h; max response: active compounds read low; also: nearly all actives have a fitted effect of over 60% in size; as to max response: % is scaled to controls: 0 for no effect and ±100 for the full control effect
Summary of the method: (§2)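 Cytotoxicity was measured as CellTiter-Glo ATP luminescence, read after 10 min at room temperature. Compound treatment of the cells lasted 48 or 72 hr at 37 degrees Celsius in a qHTS format.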

HEK293 = assay: as above; conditions: Five cell lines viability, CellTiter-Glo ATP luminescence, 48-72 h; max response: active compounds read low
Summary of the method: as §2

HaCat [1] = assay: as above; conditions: Five cell lines viability, CellTiter-Glo ATP luminescence, 48-72 h; max response: active compounds read low
Summary of the method: as §2

KB-3-1 = assay: as above; conditions: Five cell lines viability, CellTiter-Glo ATP luminescence, 48-72 h; max response: active compounds read low
Summary of the method: as §2

NIH3T3 [2] = assay: as above; conditions: Five cell lines viability, CellTiter-Glo ATP luminescence, 48-72 h; max response: active compounds read low
Summary of the method: as §2

HACAT [3] = assay: qHTS assay to identify novel small-molecules to repurpose for Merkel cell carcinoma treatment (AID 1296009); conditions: MCC and control cell lines, CellTiter-Glo viability, 72 h; at 44.8 µM (top of the series) unless noted; also: nearly all actives have a fitted effect of over 60% in size
Summary of the method: (§3)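 After compound transfer in DMSO, plates were kept 72 hr at 37 degree celsius. Luminescent ATP signal from CellTiter-Glo served as viability measure, normalized against DMSO and no-cell controls.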

HEK293T = assay: as above; conditions: MCC and control cell lines, CellTiter-Glo viability, 72 h; at 44.8 µM (top of the series) unless noted
Summary of the method: as §3

MCC-13 = assay: as above; conditions: MCC and control cell lines, CellTiter-Glo viability, 72 h; series mostly up to 46 µM
Summary of the method: as §3

MCC-26 = assay: as above; conditions: MCC and control cell lines, CellTiter-Glo viability, 72 h; series mostly up to 46 µM
Summary of the method: as §3

MKL-1 = assay: as above; conditions: MCC and control cell lines, CellTiter-Glo viability, 72 h; series mostly up to 46 µM
Summary of the method: as §3

MKL-2 = assay: as above; conditions: MCC and control cell lines, CellTiter-Glo viability, 72 h; series mostly up to 46 µM
Summary of the method: as §3

UISO = assay: as above; conditions: MCC and control cell lines, CellTiter-Glo viability, 72 h; series mostly up to 46 µM
Summary of the method: as §3

WaGa = assay: as above; conditions: MCC and control cell lines, CellTiter-Glo viability, 72 h; series mostly up to 46 µM
Summary of the method: as §3

C33A = assay: Primary qHTS to identify gynecologic anti-cancer compounds using libraries of approved drugs and bioactive compounds (AID 1345084); conditions: Gynecologic cancer cell panel viability, ATPlite luminescence, 48 h; series mostly up to 57.5 µM; also: % is scaled to controls: 0 for no effect and ±100 for the full control effect; nearly all actives have a fitted effect of over 55% in size
Summary of the method: (§4)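 48 h compound exposure at 37 C, 5% CO2; five-point qHTS. ATPlite luminescence readout of cell ATP.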

NIH3T3 [4] = assay: qHTS assay to identify novel small-molecules to repurpose for Merkel cell carcinoma treatment (AID 1296009); conditions: MCC and control cell lines, CellTiter-Glo viability, 72 h; at 44.8 µM (top of the series) unless noted; also: nearly all actives have a fitted effect of over 60% in size
Summary of the method: as §3

CAOV3 = assay: Primary qHTS to identify gynecologic anti-cancer compounds using libraries of approved drugs and bioactive compounds (AID 1345084); conditions: Gynecologic cancer cell panel viability, ATPlite luminescence, 48 h; series mostly up to 57.5 µM; also: % is scaled to controls: 0 for no effect and ±100 for the full control effect; nearly all actives have a fitted effect of over 55% in size
Summary of the method: as §4

NC(=O)NC(=O)Cc1ccccc1
inactive: Potency (TAB109) | Potency (TAB113) | Potency (TAB165) | Potency (W2) | max response (CRL-7250) 3.98% | outcome (HEK293) | outcome (HaCat [1]) | max response (KB-3-1) 5.24% | max response (NIH3T3 [2]) 3.84% | outcome (HACAT [3]) | outcome (HEK293T) | Potency (MCC-13) | Potency (MCC-26) | Potency (MKL-1) | Potency (MKL-2) | Potency (UISO) | Potency (WaGa) | Potency (C33A)

O=C(O)c1ccccc1O
inactive: Potency (TAB109) | Potency (TAB113) | Potency (TAB165) | Potency (W2) | max response (CRL-7250) 0.122% | outcome (HEK293) | max response (HaCat [1]) 2.15% | max response (KB-3-1) 7.74% and -13.4% | outcome (NIH3T3 [2]) | outcome (HEK293T) | Potency (MCC-13) | Potency (MCC-26) | Potency (MKL-1) | Potency (MKL-2) | outcome (NIH3T3 [4]) | Potency (UISO) | Potency (WaGa) | Potency (C33A) | Potency (CAOV3)

C[C@H](N)[C@H](O)c1cccc(O)c1
inactive: Potency (TAB109) | Potency (TAB113) | Potency (TAB165) | Potency (W2) | max response (CRL-7250) -3.27% | outcome (HEK293) | outcome (HaCat [1]) | max response (KB-3-1) 1.71% | max response (NIH3T3 [2]) 1.91% | outcome (HACAT [3]) | outcome (HEK293T) | Potency (MCC-13) | Potency (MCC-26) | Potency (MKL-1) | Potency (MKL-2) | Potency (UISO) | Potency (WaGa) | Potency (C33A)

Cc1cc(CC(=O)O)n(C)c1C(=O)c1ccc(Cl)cc1
inactive: Potency (TAB109) | Potency (TAB113) | Potency (TAB165) | Potency (W2) | outcome (CRL-7250) | outcome (HEK293) | max response (HaCat [1]) -1.31% | max response (KB-3-1) -2.26% and -15.1% | max response (NIH3T3 [2]) -0.54% | outcome (HEK293T) | Potency (MCC-13) | Potency (MCC-26) | Potency (MKL-1) | Potency (MKL-2) | Potency (UISO) | Potency (WaGa) | Potency (C33A) | Potency (CAOV3)

Cc1ccc(C(C)C)cc2c(C)ccc1-2
inactive: Potency (TAB109) | Potency (TAB113) | Potency (TAB165) | max response (CRL-7250) 3.16% | outcome (HEK293) | max response (HaCat [1]) -2.06% | max response (KB-3-1) -19.4% | outcome (NIH3T3 [2]) | outcome (HEK293T) | Potency (MCC-13) | Potency (MCC-26) | Potency (MKL-1) | Potency (MKL-2) | outcome (NIH3T3 [4]) | Potency (UISO) | Potency (WaGa) | Potency (C33A) | Potency (CAOV3)

CO/N=C(\C(=O)N[C@@H]1C(=O)N2C(C(=O)O)=C(CSc3nc(=O)c(O)nn3C)CS[C@H]12)c1csc(N)n1
inactive: max response (CRL-7250) 1.86% | outcome (HEK293) | max response (HaCat [1]) -21.1% | max response (KB-3-1) -0.48% | outcome (NIH3T3 [2]) | outcome (HEK293T) | Potency (MCC-13) | Potency (MCC-26) | Potency (MKL-1) | Potency (MKL-2) | outcome (NIH3T3 [4]) | Potency (UISO) | Potency (WaGa) | Potency (C33A) | Potency (CAOV3)

NC1CCN(c2cccc(Cl)n2)CC1
active: Potency (W2) 6.01 µM
inactive: Potency (TAB109) | Potency (TAB113) | Potency (TAB165) | max response (CRL-7250) 0.115% | max response (HEK293) -9.08% | outcome (HaCat [1]) | max response (KB-3-1) 2% | outcome (NIH3T3 [2]) | outcome (HACAT [3]) | Potency (MCC-13) | Potency (MCC-26) | Potency (MKL-1) | Potency (MKL-2) | outcome (NIH3T3 [4]) | Potency (UISO) | Potency (WaGa) | Potency (C33A) | Potency (CAOV3)

O=C1N=C(O)CN1/N=C/c1ccc(-c2ccc([N+](=O)[O-])cc2)o1
inactive: outcome (CRL-7250) | max response (HEK293) -11.3% | outcome (HaCat [1]) | max response (KB-3-1) 4.36% | max response (NIH3T3 [2]) -4.3% | outcome (HACAT [3]) | Potency (MCC-13) | Potency (MCC-26) | Potency (MKL-1) | Potency (MKL-2) | Potency (UISO) | Potency (WaGa) | Potency (C33A) | Potency (CAOV3)

CCCCC/C(C=O)=C\c1ccccc1
inactive: max response (CRL-7250) -6.23% | outcome (HEK293) | max response (HaCat [1]) 1.14% | max response (KB-3-1) -6.5% | outcome (NIH3T3 [2]) | outcome (HEK293T) | Potency (MCC-13) | Potency (MCC-26) | Potency (MKL-1) | Potency (MKL-2) | outcome (NIH3T3 [4]) | Potency (UISO) | Potency (WaGa) | Potency (C33A)

CN(C)CC[C@@H](c1ccc(Cl)cc1)c1ccccn1
inactive: max response (CRL-7250) 4.72% | max response (HEK293) -2.7% | max response (HaCat [1]) 0.999% | max response (KB-3-1) -22.8% | outcome (NIH3T3 [2]) | Potency (MCC-13) | Potency (MCC-26) | Potency (MKL-1) | Potency (MKL-2) | outcome (NIH3T3 [4]) | Potency (UISO) | Potency (WaGa) | Potency (C33A) | Potency (CAOV3)

O=Cc1ccccc1C=O
inactive: Potency (TAB109) | Potency (TAB113) | Potency (TAB165) | Potency (W2) | max response (CRL-7250) -8.99% | outcome (HEK293) | max response (HaCat [1]) 3.01% | max response (KB-3-1) -3.37% | outcome (NIH3T3 [2]) | outcome (HEK293T) | Potency (MCC-13) | Potency (MCC-26) | Potency (MKL-1) | Potency (MKL-2) | outcome (NIH3T3 [4]) | Potency (UISO) | Potency (WaGa) | Potency (C33A) | Potency (CAOV3)

CC1(C)OC(=O)NC1=O
inactive: Potency (TAB109) | Potency (TAB113) | Potency (TAB165) | Potency (W2) | max response (CRL-7250) 4.73% | outcome (HEK293) | outcome (HaCat [1]) | max response (KB-3-1) 1.34% | max response (NIH3T3 [2]) 3.48% | outcome (HACAT [3]) | outcome (HEK293T) | Potency (MCC-13) | Potency (MCC-26) | Potency (MKL-1) | Potency (MKL-2) | Potency (UISO) | Potency (WaGa) | Potency (C33A)

Nc1ccc(S(=O)(=O)Nc2ccc(Cl)nn2)cc1
active: Potency (TAB165) 1 µM
inactive: Potency (W2) | max response (CRL-7250) -2.16% | outcome (HEK293) | max response (HaCat [1]) 0.946% | max response (KB-3-1) 14.3% and -6.92% | max response (NIH3T3 [2]) 1.13% | outcome (HEK293T) | Potency (MCC-13) | Potency (MCC-26) | Potency (MKL-1) | Potency (MKL-2) | Potency (UISO) | Potency (WaGa) | Potency (C33A) | Potency (CAOV3)

Oc1ccc(C(O)CNCCCCCCNCC(O)c2ccc(O)c(O)c2)cc1O (stereo unspecified)
inactive: max response (CRL-7250) -1.96% | outcome (HEK293) | outcome (HaCat [1]) | max response (KB-3-1) 1.48% | max response (NIH3T3 [2]) 0.438% | outcome (HACAT [3]) | outcome (HEK293T) | Potency (MCC-13) | Potency (MCC-26) | Potency (MKL-1) | Potency (MKL-2) | Potency (UISO) | Potency (WaGa) | Potency (C33A)
active: Potency (TAB165) 11.2 µM | Potency (W2) 16.9 µM
